Measured values as given in PubChem BioAssay AID463173 (ICCB-Longwood Screening Facility, Harvard Medical School, 2010).
The whole screen tested about 52,000 compounds, of which about 4,300 (8.3%) were called active. The sample holds actives, similar compounds and a random draw of the others, so the mix is not that of the screen. Unmarked numbers belong to inactive results. No stated cut-off is given here; in the data, active means survival mostly below about 52% (no sharp cut-off); inactive means mostly above about 56%.

tested on: DeltatarO mutant; assay: growth inhibition of S. aureus wild type versus tarO mutant, primary screen, teichoic acid synthesis inhibitors, RN4220, OD600 (AID 463173); details: OD600, 18 h, hits give low values, screened at 18.75 µg/mL (by protocol)

| Compound | survival |
| --- | --- |
| CC(C)c1noc(-c2ccccc2OCC(=O)Nc2ccccc2[N+](=O)[O-])n1 | 44% (active) |
| COc1ccc(CCN2C(=O)CN(C3CCCCCC3)C(=O)C2c2ccc(C)cc2)cc1OC (stereo not given) | 92% |
| O=c1[nH]c(SCc2ccccc2)nc2c1CCCC2 | 57% |
| CC(c1ccccc1F)n1cc(C(=O)NCCCn2ccnc2)nn1 (stereo not given) | 96% |
| COc1cc(OC)c(NC(=O)CCNS(=O)(=O)c2ccc3c(c2)oc(=O)n3C)cc1Cl | 83% |
| COc1ccc(NC(=O)Cn2c(=O)n(C(C)C)c(=O)c3oc4ccccc4c32)cc1Cl | 42% (active) |
| O=C(NCc1ccccc1Cl)c1cc2ccccc2o1 | 74% |
| O=C(c1cccs1)c1cn(CCOc2ccc(Cl)cc2)c2ccccc12 | 156% |
| COc1ccc2oc(-c3cccc(NC(=O)c4cc([N+](=O)[O-])ccc4N4CCOCC4)c3)nc2c1 | 49% |
| CCCCCSc1nnc(-c2ccc(Br)cc2)o1 | -1% (active) |
| COc1ccc(CNC(=O)C(=O)Nc2cccc(C)c2C)cc1 | 61% |
| CCOc1ccc2nc(NCCNC(=O)Nc3cccc(Cl)c3)c(C#N)cc2c1 | 82% |
| COc1ccccc1-c1nnc(C2CCN(S(=O)(=O)c3ccccc3)CC2)o1 | 84% |
| Cc1ccc(-n2c3nc(=O)n(C)c(=O)c-3cc3ccccc32)c(C)c1 | 99% |
| Cc1ccc(S(=O)(=O)C2(C(=O)Nc3ccc(C)c(Cl)c3)CC2)cc1 | 21% |
| O=C(COc1ccc(Cl)cc1)Nc1ccc(C(=O)OCc2cc(=O)n3ccsc3n2)cc1 | 88% |
| COc1cccc(-c2cc(C(=O)Nc3cccnc3Cl)no2)c1 | 61% |
| Cc1ccc(CS(=O)(=O)c2ncc(Cl)c(C(=O)Nc3nc4ccc(C)cc4s3)n2)cc1 | 6% (active) |
| COC(=O)CSc1ncc2c(n1)-c1ccccc1N(Cc1ccccc1C)S2(=O)=O | 99% |
| Cc1cccc(N2CCN(c3ccc(NC(=O)c4ccccc4)cc3C(=O)O)CC2C)c1 (stereo not given) | 81% |

| Compound | survival |
| --- | --- |
| Cc1ccc(-n2nc(C(=O)NC(C)C)c(=O)n(C)c2=O)cc1 | 78% |
| COc1ccc(C2CC(=O)c3cnc4c(-c5ccccc5)c(C)nn4c3C2)cc1OC (stereo not given) | 54% |
| COc1cccc(C(=O)NCc2nc(-c3ccccc3)no2)c1OC | 43% (active) |
| CCOC(=O)c1ccc(NC(=O)Cc2ccc(-n3c(CC)nc4cccnc43)cc2)cc1 | 68% |
| O=C(NCc1cccnc1)c1cn(C2CC2)c2cc(N3CCN(C(=O)c4cccc(Cl)c4)CC3)c(F)cc2c1=O | 1% (active) |
| COc1cccc(Cn2c(NCc3ccc(C)cc3)nc3c2c(=O)n(C)c(=O)n3C)c1 | 79% |
| Cc1cccc(NC(=O)CSc2cn(CC(=O)N3CCOCC3)c3ccccc23)c1C | 64% |
| O=C(O)c1cc2nc3c(c(C(F)(F)F)n2n1)CCC3 | 89% |
| COc1ccc2c(CNCc3ccc(C)o3)c(C(=O)O)n(Cc3ccccc3C)c2c1 | 96% |
| CCc1cc(=O)[nH]c(SCc2nc(-c3ccccc3C)no2)n1 | 84% |
| CCS(=O)(=O)c1ncc(N(Cc2ccco2)Cc2sccc2C)c(C(=O)Nc2cc(C)ccc2C)n1 | 106% |
| Cc1c(C(=O)Nc2cccc(F)c2)sc2nc(-c3cc4ccccc4oc3=O)[nH]c(=O)c12 | 37% (active) |
| COc1cc(C2CC(=O)c3c([nH]c(C(=O)OCc4ccc(C)cc4)c3C)C2)cc(OC)c1OC (stereo not given) | 83% |
| CCc1ccc(NC(=O)CN2C(=O)CCSc3ccccc32)cc1 | 86% |
| CCc1ccc(CNC(=O)CCCn2ccc3cc(S(=O)(=O)N4CCCC4)ccc32)cc1 | 91% |
| CCOC(=O)CN1C(=O)c2cccnc2Oc2ccccc21 | 87% |
| Cc1ccc(NC(=O)C(=O)NCCc2csc3nc(-c4ccccc4C)nn23)cc1Cl | 86% |
| CCSc1nc(=O)c2c(n1C)NC(=O)CC2c1ccc(O)cc1OC (stereo not given) | 57% |
| COc1ccc(N(C)C(C)=O)cc1 | 91% |
| COc1ccc(Nc2nc3ccccc3nc2NS(=O)(=O)c2ccc(Cl)cc2)cc1OC | 29% (active) |

| Compound | survival |
| --- | --- |
| COc1cccc(-c2noc(-c3cc4ccccc4oc3=O)n2)c1OC | 102% |
| CC(Sc1nc(-c2ccccc2)cc(C(F)(F)F)n1)C(=O)NN1CCCCC1 (stereo not given) | 72% |
| Cc1noc(NS(=O)(=O)c2ccc(NC(=O)c3ccc(Br)cc3)cc2)c1C | 74% |
| Cc1cc(NC(=O)c2cc(-c3ccc(Br)cc3)on2)nn1Cc1ccc(Cl)cc1 | 155% |
| COc1ccc(CNC(=O)c2cnc(N3CCCC3)nc2C)cc1 | 71% |
| Cc1ccc(S(=O)(=O)N2CCCc3cc(NC(=O)c4c(F)cccc4F)ccc32)cc1 | 73% |
| COc1ccc(CNC(=O)CN2C(=O)CCn3nc(-c4ccccc4)cc32)c(OC)c1 | 69% |
| CCn1cc(C(=O)NCc2ccc(F)cc2)c(=O)c2cc(S(=O)(=O)N(C)C)ccc21 | 81% |
| CCOc1ccc(C(=O)N2CCN(c3ccccc3)CC2)cc1 | 78% |
| Cc1ccc(Nc2c(-c3cc(Br)ccc3F)nc3cc(C)ccn23)cc1 | 32% (active) |
| CN1CCN(C(c2ccc(F)cc2)c2sc3nc(-c4ccco4)nn3c2O)CC1 (stereo not given) | 79% |
| CC(C)(C)OC(=O)N1CCC(c2c(C(=O)NCc3ccco3)cnn2-c2ccc(F)cc2F)CC1 | 83% |
| Cc1ccc(-c2nnc(SC(C)C)n2-c2ccccc2)cc1 | 100% |
| Cc1nc2c(C(=O)NCc3ccccc3)c[nH]n2c(=O)c1Cc1ccccc1Cl | 49% |
| COc1ccc(OCc2nc3ccccc3n2Cc2ccccc2Cl)cc1 | 39% (active) |
| Cc1cccc(CNC(=O)c2ccc3oc(=O)n(Cc4ccccc4)c3c2)c1 | 76% |
| CCOC(=O)c1c(-c2ccccc2)csc1NC(=O)c1cc(-c2ccc(C)c(F)c2)on1 | 52% (active) |
| Cc1cc(C)n(-c2nc3ccccc3nc2N2CCN(c3cccc(C(F)(F)F)c3)CC2)n1 | 91% |
| Cc1ccc(CN2C(=O)CN(C3CCCCCC3)C(=O)C2c2ccc(F)cc2)cc1 (stereo not given) | 6% (active) |
| CC(C)(C)c1ccccc1NC(=O)CSc1nc(-c2cccs2)cc(C(F)(F)F)n1 | 23% (active) |
